# TDP1 cell CPT: DT40-hTDP1 cell growth loss with CPT; chicken DT40 Tdp1-/-;hTDP1 cells + 20 nM CPT, ATP luminescence, 48 h; Potency, µM (series often up to 46.2 µM), usual class: inhibitors; hit rate 12% among 420,000; AID 686979; also: nearly all actives have a fitted effect of over 55% in size
#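 Chicken DT40 Tdp1-/- cells complemented with human TDP1, 400 cells/well, exposed to compounds plus 20 nM camptothecin for at least 48 h at 37 C; viability read as ATP content by CellTiter-Glo luminescence.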
# ATXN viability: viability counter-screen for ATXN expression inhibitors | S2 cells (HEK-293 line with an ATXN2-luciferase reporter) viability, CellTiter-Fluor protease fluorescence, 24 h | Potency, µM (doses to about 56.7 µM), most hits filed as cytotoxic | hit rate 0.49% among 400,000 | AID 651635; also: nearly all actives have a fitted effect of over 40% in size
# HepG2 viability: HepG2 cytotoxicity, counter-screen for TGF-b inhibitors. hit rate 0.76% among 410,000. Potency, µM (top dose mostly 46.1 µM), usual class: cytotoxic. AID 588856. HepG2 CAGA-GFP viability, ATP luminescence, 18 h
#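 CellTiter-Glo luminescence gave cytotoxicity after 18 hours at 37 degrees C. The cells were HepG2 CAGA-GFP in 1% FBS DMEM, stimulated with 500 pg/mL TGF-beta after compound addition. %Activity was normalised to no-cell wells (complete cell-killing) and DMSO (no toxicity), and curves were fitted and classified.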
# TDP1 cell noCPT: qHTS for Inhibitors of human tyrosyl-DNA phosphodiesterase 1 (TDP1): qHTS in cells in absence of CPT; hit rate 15% among 420,000; DT40 Tdp1-/- hTDP1 cells, no CPT, ATP luminescence, 48 h; Potency, µM (series often up to 46.2 µM), most hits filed as inhibitors; also: nearly all actives have a fitted effect of over 55% in size
#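 Growth of hTDP1-complemented DT40 Tdp1-knockout cells is measured by ATP luminescence after at least 48 hr compound exposure at 37 °C, with DMSO substituting for the 20 nM CPT used in the parallel screen.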
# ATXN2 expr inh: reduces ATXN2 reporter expression in HEK-293 cells; HEK-293 ATXN2-luciferase reporter, luminescence, 24 h; Potency, µM (doses to about 57 µM), most hits filed as inhibitors; hit rate 0.72% among 360,000; also: nearly all actives have a fitted effect of over 55% in size
#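 ATXN2-luciferase reporter cells (luciferase flanked by upstream and downstream ATXN2 gene portions) were treated 24 h at 37 °C with compounds at up to 57 uM. SteadyGlo luminescence gave expression; GF-AFC fluorescence gave viability.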
# TGFb SMAD3 inh: TGF-b pathway inhibition | AID 588855 | HepG2 CAGA-GFP TGF-b/SMAD3 reporter, GFP fluorescence, 18 h; TGF-beta stimulated, 500 pg/mL final | Potency, µM (titrated, usually from 46.1 µM), usual class: inhibitors | hit rate 1.2% among 410,000; also: nearly all actives have a fitted effect of over 65% in size
#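 GFP signal (ex488/em500-530) from TGF-beta-stimulated HEPG2 CAGA-GFP cells, 500 pg/mL final, 18 h at 37 degrees C in DMEM plus 1% FBS, normalized to unstimulated and DMSO-stimulated controls.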
# Numbers stand for hits; i = inactive; ? = inconclusive; nt = no result given; [ ] = remark or other dose. In the library only some 17% were active in any assay of this set; here they are far more common. Calls follow the shape of the dose curve; as a rule, active = well fitted curve in the direction sought with a large enough effect; inconclusive = small, poorly fitted or top-dose-only effect, or another doubt; inactive = no such curve, though single readings can be large; an effect the other way counts as inactive or inconclusive.
SMILES,TDP1 cell CPT,ATXN viability,HepG2 viability,TDP1 cell noCPT,ATXN2 expr inh,TGFb SMAD3 inh
CCCCN(C)C(=O)c1nc2ccccn2c1CN1CCN(c2ncccn2)CC1,i,i,i,i,nt,i
COc1cccc(CNC(=O)c2cccc(-n3c(C)nc4cccnc43)c2C)c1,21µM,nt,i,?,nt,?
CN(CC1CCCN(CCc2cccc(C(F)(F)F)c2)C1)C(=O)c1ccco1 (stereo unspecified),i,i,i,i,i,i
CCN(CC)c1cc(C)c2cc(NC(=O)c3cccc(OC)c3OC)ccc2n1,16µM,?,i,6.5µM,?,?
COc1ccc(-c2nc(NC(=O)c3[nH]c(C)c(C(C)=O)c3C)sc2C)cc1,?,i,i,?,i,i
On1nnc2ccccc21,i,i,i,i,i,i
Fc1ccc2c(c1)C(c1ccncc1)=NNC(c1ccccc1)=N2,i,i,i,?,i,i
COc1ccc(-c2cnc(SCC(=O)Nc3cc(C)on3)n2Cc2ccco2)cc1,i,i,i,?,i,i
CCCCN(CCCC)CC(O)COc1ccccc1Br (stereo unspecified),?,i,i,16µM,i,i
Cc1cccc(S(=O)(=O)c2cn(Cc3ccc(F)cc3)c3cc(N4CCCCC4)c(F)cc3c2=O)c1,i,nt,i,i,nt,i
CN(C(=O)COc1ncnc2sccc12)C1CCCCC1,i,i,i,i,i,i
CC(C)=CCN1CCN(Cc2ccc(Sc3nncn3C)o2)CC1CCO (stereo unspecified),i,i,i,i,i,i
COc1ccc(Br)cc1CNC(=O)CSc1cc(=O)n(C)c2ccccc12,i,i,i,i,i,i
CN(CCCNC(=O)c1cc2c(=O)n(C)c3ccccc3c2s1)Cc1ccccc1,4.6µM,?,i,15µM,i,i
CCOC(=O)Cn1c(=O)oc2cc(S(=O)(=O)N3CCN(c4ccccc4OC)CC3)ccc21,i,nt,i,i,nt,i
O=C1CCCc2cc3c(cc21)CC1(C3)Cc2cc3c(cc2C1)C(=O)CCC3,3.7µM,i,i,4.6µM,nt,?
Cc1cnc(CNc2ccnc(-c3ccccc3CN(C)C)n2)cn1,i,nt,nt,i,nt,nt
Cc1ccc(N(C)S(=O)(=O)c2ccc(C)cc2)cc1,?,i,i,?,i,i
COc1cc(NC(=O)COc2ccc(Br)cc2)ccc1NC(=O)C(C)C,i,i,i,i,i,i
O=C(C[C@H]1C/C=C\C[C@H](NC(=O)OCC2c3ccccc3-c3ccccc32)C(=O)OC[C@@H]2CCCN2C1=O)NCCO,4.11µM,i,i,5.8µM,i,i
CC(C)(C)S(=O)(=O)N1C[C@@H]2CC/C=C\C/C=C\2[C@H]1CCO,13µM,i,i,8.2µM,i,i
O=C1NC(=S)S/C1=C\C=C\c1ccc([N+](=O)[O-])o1,1.6µM,8.9µM,i,2.3µM,?,2.2µM
CCn1c(-c2cccnc2Cl)nc2cc(Cl)c(Cl)cc21,18µM,i,i,?,i,i
COc1ccc(N(C(=O)c2cccc(C)c2)S(=O)(=O)c2ccc(Cl)cc2)cc1,18µM,i,i,?,?,?
CCOC(=O)C1=C(CC)Nc2ccccc2N=C1NC(=O)c1cc(S(=O)(=O)N2CCOCC2)ccc1C,?,nt,i,i,i,i
SMILES,TDP1 cell CPT,ATXN viability,HepG2 viability,TDP1 cell noCPT,ATXN2 expr inh,TGFb SMAD3 inh
Cc1cccc(-c2noc(CCCC(=O)NCc3ccco3)n2)c1,14.6µM,nt,i,16.4µM,nt,i
COc1ccc(C2c3c(oc4cc(C)cc(C)c4c3=O)C(=O)N2Cc2ccco2)cc1OC (stereo unspecified),i,i,i,i,i,i
CC(Oc1ccc2ccccc2c1)C(=O)NNC(=O)Nc1ccccc1F (stereo unspecified),i,i,i,i,i,?
Cc1cccc(NC(=O)CSc2nc3c(oc4ccccc43)c(=O)n2Cc2ccco2)c1,23µM,i,i,16µM,i,i
CN(C)C(=O)CCc1ccc2c3c([nH]c2c1)[C@]1(C)[C@@H](C(=O)N2CCOCC2)C[C@H](CC(=O)NCC24CC5CC(CC(C5)C2)C4)C(=O)N1CC3,15µM,i,i,?,i,i
O=C(CSc1ccccc1F)Nc1ccc2c(c1)OCO2,i,i,i,i,i,i
Cc1cc(NS(=O)(=O)c2ccc(NC(=O)CCCOc3ccccc3C)cc2)no1,i,i,i,i,i,i
N#Cc1ccccc1OCCCN1CCC(C(O)(c2ccccc2)c2ccccc2)CC1,18.4µM,?,nt,?,?,nt
COc1ccc(/C=N/NC(=O)c2cccnc2)cc1COc1ccc([N+](=O)[O-])cc1,2.6µM,i,i,2.6µM,?,i
NC(=O)CSc1nnc(-c2cccs2)n1Cc1ccco1,i,?,i,i,i,i
COc1ccccc1-c1ccc(C(=O)N2CCC(N3CCc4ccccc4C3)CC2)c(N(C)CC2COCCO2)n1 (stereo unspecified),i[9.04 µM],i,nt,i,nt,nt
CCOc1ccc(CSC(=N)N)cc1,26µM,i,i,18µM,i,i
O=C(Nc1cccc(OC(F)(F)F)c1)C1Cc2c(-c3cccc(F)c3)ccnc2O1 (stereo unspecified),?,?,i,?,?,?
COc1ccc(-c2nc(CSCC(=O)NC3CCCc4ccccc43)c(C)o2)cc1 (stereo unspecified),?,i,i,?,i,i
CCc1ccccc1NC(=O)c1ccc(F)c(S(=O)(=O)N2CCN(c3ccccc3OC)CC2)c1,14.6µM,nt,i,13µM,nt,i
O=C(Nc1cccc2ccccc12)c1ccc([N+](=O)[O-])o1,15µM,i,i,26µM,nt,?
Cn1c(SCc2ccccc2)nnc1C1CCCN(Cc2cccc3ncccc23)C1 (stereo unspecified),?,i,nt,i,nt,nt
Cc1c(C=O)c2ccccn2c1C(=O)c1ccc(Cl)c([N+](=O)[O-])c1,?,?,i,16.4µM,i,i
COc1ccc(N2C3=C(C(=O)CC(C)(C)C3)C(c3ccccc3OC)C3=C2CC(C)(C)CC3=O)cc1,?,nt,i,16µM,i,i
COc1ccccc1-n1c(SCc2cc(=O)oc3cc(O)ccc23)nc2ccccc2c1=O,23µM,i,i,?,i,?
COc1ccc2[nH]c(C(=O)N3CCC(n4nccc4NC(=O)C4CC4)CC3)c(C)c2c1,i,i,i,i,i,i
CC(/C=N/NC(=O)c1cc(-c2ccncc2)nc2ccccc12)=C\c1ccco1,2.6µM,i,i,3.7µM,i,?
COc1ccc(C(=O)/C=C/c2ccccc2F)c(OC(=O)c2ccc([N+](=O)[O-])cc2)c1,23.1µM,?,i,13µM,i,i
Cc1ccccc1-c1nc(CS(=O)(=O)CC(=O)Nc2c(C)cccc2C)c(C)o1,?,i,i,18µM,?,11µM
CN(C)c1ncc2nc(-c3ccc(Cl)cc3)c(=O)n(C)c2n1,i,nt,nt,i,nt,nt
